Shown are actives, neighbours in structure and some others; about 19% of the full set was active somewhere.
TDP1 inh – qHTS Assay for Inhibitors of Tyrosyl-DNA Phosphodiesterase (TDP1) | Tyrosyl-DNA phosphodiesterase 1 (Homo sapiens), Q9NUW8 | recombinant TDP1, AlphaScreen DNA substrate cleavage | Potency, µM (highest dose often 130 µM), for inactives: at the highest dose activity change, negative = inhibition, actives largely listed as inhibitors | 350,000 tested, 0.28% active | AID 485290, 2010; further: nearly all actives have a fitted effect of over 40% in size
Target sequence (Q9NUW8 whole entry, looked up): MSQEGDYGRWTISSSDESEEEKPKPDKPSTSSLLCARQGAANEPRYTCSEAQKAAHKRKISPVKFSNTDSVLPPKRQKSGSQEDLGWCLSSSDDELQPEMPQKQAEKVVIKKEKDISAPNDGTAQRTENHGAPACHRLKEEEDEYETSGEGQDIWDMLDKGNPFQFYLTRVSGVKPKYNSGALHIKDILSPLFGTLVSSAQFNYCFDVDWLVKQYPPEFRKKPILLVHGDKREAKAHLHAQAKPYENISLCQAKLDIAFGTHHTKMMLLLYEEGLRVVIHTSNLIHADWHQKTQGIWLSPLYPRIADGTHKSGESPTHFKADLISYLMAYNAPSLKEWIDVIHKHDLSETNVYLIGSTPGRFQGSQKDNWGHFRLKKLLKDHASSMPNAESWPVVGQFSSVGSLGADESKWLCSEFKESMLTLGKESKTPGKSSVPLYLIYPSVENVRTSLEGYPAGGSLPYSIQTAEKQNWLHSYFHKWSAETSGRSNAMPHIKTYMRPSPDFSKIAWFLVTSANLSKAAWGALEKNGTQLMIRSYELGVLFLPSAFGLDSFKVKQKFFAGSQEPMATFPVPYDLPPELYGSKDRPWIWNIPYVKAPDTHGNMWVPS
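Enzyme-compound mixtures sat 15 min at room temperature, followed by a 5 min reaction with 15 nM final substrate and 10 min with AlphaScreen beads. Recombinant human Tdp1 was used at 1 nM final.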
DT40 TDP1 no CPT – qHTS for Inhibitors of human tyrosyl-DNA phosphodiesterase 1 (TDP1): qHTS in cells in absence of CPT | DT40 Tdp1-/- hTDP1 cells, no CPT, ATP luminescence, 48 h | Potency, µM (doses to about 46.2 µM), inactives show top-dose activity change, negative = growth inhibition, hits mostly inhibitors | 420,000 tested, 15% active | AID 686978, 2013; further: nearly all actives have a fitted effect of over 55% in size
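Seeded 400 DT40-hTDP1 cells/well (vehicle DMSO, no 20 nM CPT); pinned compounds; ≥48 hr at 37 °C; CellTiter-Glo luminescence as viability measure.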
VP16 counter – VP16 counterscreen qHTS for inhibitors of ROR gamma transcriptional activity; Drosophila S2 Gal4-VP16 UAS-luciferase, luminescence, 20 h; 310,000 tested, 3.5% active; Potency, µM (doses to about 53.6 µM), for the others: at the highest dose activity, negative = inhibition, most hits filed as inhibitors; AID 2546, 2010;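 further: Gal4-VP16 expression switched on by copper sulfate through the metallothionein promoter; nearly all actives have a fitted effect of over 50% in size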
TDP1 cell CPT – qHTS for Inhibitors of human tyrosyl-DNA phosphodiesterase 1 (TDP1): qHTS in cells in presence of CPT | chicken DT40 Tdp1-/-;hTDP1 cells + 20 nM CPT, ATP luminescence, 48 h | Potency, µM (series often up to 46.2 µM), for the others: top-dose activity change, negative = growth inhibition, usual class: inhibitors | 420,000 tested, 12% active | AID 686979, 2013; further: nearly all actives have a fitted effect of over 55% in size
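Cell growth measured by CellTiter-Glo luminescence after a minimum 48 h, 37 C compound exposure with 20 nM CPT in Tdp1-knockout DT40 cells stably expressing hTDP1, seeded 400/well; qHTS titration format.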
RORg inh – qHTS for inhibitors of ROR gamma transcriptional activity; Nuclear receptor ROR-gamma (Mus musculus), P51450; Drosophila S2 Gal4-RORgamma UAS-luciferase reporter, 20 h; Potency, µM (titrated, usually from 53.6 µM), without a hit: top-dose activity change, negative = inhibition, most hits filed as inhibitors; 310,000 tested, 5.4% active; further: nearly all actives have a fitted effect of over 60% in size
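Stably transfected Drosophila Schneider cells are the test system, with ROR gamma fused to Gal4 and luciferase under UAS control; luminescence is read after 20 hr of 700 uM copper sulfate induction at ambient temperature.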
Starred values were filed as active, the others as inactive; [ ] = dose if it differs, or a comment. The call rests on the fitted dose curve; in most records, active means well fitted curve in the direction sought with a large enough effect; inconclusive means small, poorly fitted or top-dose-only effect, or another doubt; inactive means no such curve, though single readings can be large; an effect the other way counts as inactive or inconclusive. On the % scale 0 is the no-effect control and ±100 the full control effect; potency means the concentration at half of the fitted maximal effect.

`O=S(=O)(c1ccccc1)N1CCN(c2ncnc3sc(-c4ccccc4)cc23)CC1` gave TDP1 inh -2%, DT40 TDP1 no CPT 12µM*, VP16 counter inconclusive, TDP1 cell CPT 21µM* and RORg inh 16%.
Cn1nnnc1SCCCNCc1cc(Cl)ccc1OCc1ccccc1 was read as TDP1 inh 4%, DT40 TDP1 no CPT inconclusive and TDP1 cell CPT inconclusive.
For CCC(=O)N1CCCc2cc(S(=O)(=O)N3CCC(C(=O)Nc4ccc(F)c(F)c4)CC3)ccc21 the results were TDP1 inh 5%, DT40 TDP1 no CPT 12µM* and TDP1 cell CPT -87%.
`CSc1ncc(C(=O)Nc2ccc(Cl)cc2)c(C)n1` gave DT40 TDP1 no CPT inconclusive, VP16 counter -6%, TDP1 cell CPT 12% and RORg inh inconclusive.
For Cc1ccc(-n2c(/C=C/c3c(C)n(C)c4ccccc34)nc3ccccc3c2=O)cc1 the results were TDP1 inh 4%[2.28 µM], DT40 TDP1 no CPT -15% and TDP1 cell CPT 2%.
`CC(C)(C)OC(=O)NCCCC[C@H](NC(=O)c1[nH]cnc1C(=O)Nc1ccccc1)C(=O)OC(C)(C)C` gave TDP1 inh 11%, DT40 TDP1 no CPT 23µM*, VP16 counter inconclusive, TDP1 cell CPT 15µM* and RORg inh 13µM*.
`Cc1cccc(CCNC(=O)CN(c2ccc(C(C)C)cc2)S(=O)(=O)c2c(C)nn(C)c2C)c1` gave TDP1 inh 12%, DT40 TDP1 no CPT 16µM* and TDP1 cell CPT inconclusive.
Screening COc1ccc(/C=C/C(=O)c2c(OC)cc(O)cc2OC)cc1 returned TDP1 inh 17%, VP16 counter inconclusive and RORg inh 13%.
`Fc1ccc2nc(C(F)(F)F)cc(N3CCOCC3)c2c1` gave DT40 TDP1 no CPT -4%, VP16 counter 10%, TDP1 cell CPT -3% and RORg inh -8%.
`CN1CCN(c2ccccc2NC(=O)c2cccc(OCc3ccccc3)c2)CC1` gave TDP1 inh 3%, DT40 TDP1 no CPT 21µM*, VP16 counter -30%, TDP1 cell CPT inconclusive and RORg inh inconclusive.
O=C(c1cccc(F)c1)N1CCCc2ccccc21 was read as DT40 TDP1 no CPT -7%, VP16 counter 1%, TDP1 cell CPT -23% and RORg inh -32%[1.91 µM].
COc1ccccc1C(=O)NCC(=O)NC1CCCc2ccccc21 (stereo not given) was read as TDP1 inh 8%, DT40 TDP1 no CPT inconclusive, VP16 counter -2%, TDP1 cell CPT inconclusive and RORg inh -44%.
`NC1=NC2(CCCCC2)N(c2cccc(Cl)c2)C(N)=N1` gave TDP1 inh 4%, DT40 TDP1 no CPT 0.46µM*, VP16 counter -4%, TDP1 cell CPT 10µM* and RORg inh -7%.
Screening CCOc1ccc(S(=O)(=O)N(CC)CC)cc1N returned TDP1 inh 5%, DT40 TDP1 no CPT -25%, VP16 counter -1%, TDP1 cell CPT 1% and RORg inh -13%.
For CCCCn1c2ccc(F)cc2c2nnc(SCCN3CCOCC3)nc21 the results were DT40 TDP1 no CPT 29µM*, VP16 counter -26%, TDP1 cell CPT inconclusive and RORg inh inconclusive.
Screening CC(=O)Nc1ccc(NC(=O)CSc2nc3ccccc3o2)cc1 returned TDP1 inh 3%, DT40 TDP1 no CPT 18%, VP16 counter -2%, TDP1 cell CPT 16% and RORg inh 16%.
For CNC(=O)Nc1ccc(C2SCCS2)cc1 the results were TDP1 inh 5%, DT40 TDP1 no CPT -25%, VP16 counter 20%, TDP1 cell CPT 0% and RORg inh 25%.
Screening C/C(=N\NC(=O)CO/N=C(\C)c1cccs1)c1ccc(N)cc1 returned TDP1 inh 1%, DT40 TDP1 no CPT -3%, VP16 counter 0%, TDP1 cell CPT -4% and RORg inh 4%.
Cc1cccc(CN2C(=O)N(c3ccc(C(C)C)cc3)S(=O)(=O)c3ccccc32)c1 was read as TDP1 inh 0%, DT40 TDP1 no CPT 23µM* and TDP1 cell CPT inconclusive.
For O=C(CSc1nnc(-c2ccc3c(c2)OCO3)o1)Nc1ncc(C(F)(F)F)cc1Cl the results were TDP1 inh 7%, DT40 TDP1 no CPT 16µM*, VP16 counter inconclusive, TDP1 cell CPT inconclusive and RORg inh 4µM*.
For O=C(C[C@@H]1C/C=C\C[C@H](NC(=O)OCC2c3ccccc3-c3ccccc32)C(=O)OC[C@H]2CCCN2C1=O)N[C@H](CO)Cc1ccccc1 the results were TDP1 inh -1%, DT40 TDP1 no CPT 5.2µM* and TDP1 cell CPT 4.6µM*.
`C=C(C)c1cccc(C(C)(C)NC(=O)NCc2cccnc2)c1` gave TDP1 inh 7%, DT40 TDP1 no CPT -16%, VP16 counter 9%, TDP1 cell CPT -8% and RORg inh -2%.
CCCCCc1c(-c2cccc(Cl)c2)ncn1CCc1ccccc1OC was read as DT40 TDP1 no CPT 23µM* and TDP1 cell CPT 23µM*.
`O=C1C=C(N(CCO)Cc2ccccc2)c2ccccc2C1=O` gave TDP1 inh 0%, DT40 TDP1 no CPT 21µM*, VP16 counter inconclusive, TDP1 cell CPT 18µM* and RORg inh 7.1µM*.
CC1(C(=O)NC(=S)N(CCC#N)Cc2cccnc2)CC1(Cl)Cl (stereo not given) was read as TDP1 inh 6%, VP16 counter inconclusive and RORg inh 1.4µM*.
Screening O=S(=O)(c1ccc2c(c1)OCCO2)C1CCC(S(=O)(=O)c2c(F)cccc2F)CC1 (stereo not given) returned TDP1 inh 0%.
For C=CCOc1c(Br)cc(/C=N/NC(=O)Cc2ccc(C(F)(F)F)cc2[N+](=O)[O-])cc1OC the results were TDP1 inh 8%, DT40 TDP1 no CPT 13µM*, VP16 counter 18µM*, TDP1 cell CPT 12µM* and RORg inh inconclusive.
CCn1c2c(c(=N)c3c1CCC3)CCC2 was read as TDP1 inh 1%, DT40 TDP1 no CPT -6%, VP16 counter -29%, TDP1 cell CPT -7% and RORg inh 65%.
`O=C(NCCNc1ccc([N+](=O)[O-])cc1C(F)(F)F)c1cccc(F)c1` gave TDP1 inh 4%, DT40 TDP1 no CPT 21µM*, VP16 counter -2%, TDP1 cell CPT inconclusive and RORg inh inconclusive.

Source: PubChem BioAssay (National Center for Advancing Translational Sciences (NCATS))
